These results are taken from PubChem BioAssay (Tox21).

Several values for one entry are separate records, joined by “and”; a condition that tells them apart may be missing. Identical values can stand only once. Inconclusive results are not listed. Some compounds were tested as several samples or in several runs, with calls that do not always agree. Activity calls are given as the source filed them. Unless noted, the call rests on the fitted dose curve; in most records, active means well fitted curve in the direction sought with a large enough effect in the repeat runs; inconclusive means weak or mixed curves; inactive means no such curve, though single readings can be large; an effect the other way counts as inactive or inconclusive.

Experiment [1] in a line: qHTS assay to identify aromatase inhibitors - cell viability counter screen (AID 743084;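 further: cells stimulated with testosterone during compound exposure; nearly all actives have a fitted effect of over 55% in size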; further: potency means the concentration at half of the fitted maximal effect). (In general: Quantitative high-throughput screening tests each substance at several concentrations.)
Experiment [2] has as its target Aryl hydrocarbon receptor (Homo sapiens) (UniProt P35869). As to the kind of experiment: qHTS assay to identify small molecule that activate the aryl hydrocarbon receptor (AhR) signaling pathway (AID 743085).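 Further: HG2L7.5c1 human HepG2 liver cells with stably integrated DRE-driven firefly reporter; series mostly up to about 70 µM; nearly all actives have a fitted effect of over 15% in size.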 The essentials: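 Stably transfected human liver carcinoma cells (HG2L7.5c1; 20 DRE-firefly luciferase) were incubated 5 h, dosed, and kept 24 h at 37C. Agonism was scored from increased luciferase luminescence.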

The nature of experiment [3]: qHTS assay to identify small molecule that activate the aryl hydrocarbon receptor (AhR) signaling pathway - cell viability counter screen (AID 743086). Further: nearly all actives have a fitted effect of over 45% in size. Further: potency means the concentration at half of the fitted maximal effect. The essentials: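 HepG2-AhR-luc (HG2L7.5c1) cells, 4000/well, treated 24 h at 37 C with compound; viability measured as CellTiter-Fluor fluorescence after 30 min in the same wells as the luciferase read.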
Experiment [4] addresses Peroxisome proliferator-activated receptor gamma (Homo sapiens) (UniProt P37231). As to the kind of experiment: qHTS assay to identify small molecule agonists of the peroxisome proliferator-activated receptor gamma (PPARg) signaling pathway (AID 743094; active means well fitted activation curve with a large enough effect in the signal ratio in the repeat runs, not every such curve was filed as active; the % refers to the signal ratio; further: potency means the concentration at half of the fitted maximal effect). The procedure, abridged:
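Agonist activity was taken from a beta-lactamase reporter (FRET substrate, 1 h at room temperature) in HEK293H cells carrying a PPARg UAS-bla construct. Compounds in DMSO were incubated 17 h at 37C after a 5 h cell pre-incubation.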

The nature of experiment [5]: qHTS assay to identify small molecule antagonists of the peroxisome proliferator-activated receptor gamma (PPARg) signaling pathway - cell viability counter screen (AID 743194). Further: nearly all actives have a fitted effect of over 55% in size. Further: potency means the concentration at half of the fitted maximal effect. The essentials: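 Cytotoxicity counter screen in PPARg-bla HEK293H cells, same wells as reporter assay. Compounds plus 50 nM rosiglitazone (final) for 17 h at 37 C, then viability read by CellTiter-Glo luminescence.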

A short description of experiment [6]: qHTS assay for small molecule agonists of the antioxidant response element (ARE) signaling pathway (AID 743202; active means well fitted activation curve with a large enough effect in the signal ratio in the repeat runs, not every such curve was filed as active; the % refers to the signal ratio; further: potency means the concentration at half of the fitted maximal effect). The procedure, abridged: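 HepG2 ARE-bla reporter line, 2,000 cells/well; 5 h preincubation 37 C/5% CO2; compound (DMSO) 16 h 37 C; B/G FRET substrate 2 h RT; fluorescence intensity.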
The nature of experiment [7]: qHTS assay for small molecule agonists of the antioxidant response element (ARE) signaling pathway - cell viability counter screen (AID 743203; calls by dose curve; further: nearly all actives have a fitted effect of over 55% in size; further: potency means the concentration at half of the fitted maximal effect). The procedure, abridged:
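Viability counter screen: CellTiter-Glo luminescence, read after 30 min at room temperature, in ARE-bla HepG2 wells. Compound exposure lasted 16 h at 37C/5% CO2, following a 5 h pre-incubation of the cells after plating.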

Experiment [8] in a line: qHTS assay for small molecule activators of the heat shock response signaling pathway - cell viability counter screen (AID 743209). Further: nearly all actives have a fitted effect of over 50% in size. Further: potency means the concentration at half of the fitted maximal effect. The procedure, abridged: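 Cytotoxicity counter screen run in the same wells as the heat-shock bla reporter assay: HeLa HSE-bla cells, 5 h compound exposure at 37 C, viability read by CellTiter-Glo luminescence.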
Experiment [9] can be described thus: qHTS assay for small molecule activators of the heat shock response signaling pathway (AID 743210; active means well fitted activation curve with a large enough effect in the signal ratio in the repeat runs, with a control signal flat, not every such curve was filed as active; the % refers to the signal ratio; further: series mostly up to about 63 µM). The essentials: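 Beta-lactamase reporter read-out: FRET substrate fluorescence after 2.5 h at RT, following 5 h compound treatment at 37 C of HeLa cells carrying HSE-driven bla reporter; quantitative HTS format.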
Experiment [10] addresses Peroxisome proliferator-activated receptor gamma (Homo sapiens) (UniProt P37231). The experiment in a line: qHTS assay to identify small molecule antagonists of the peroxisome proliferator-activated receptor gamma (PPARg) signaling pathway (AID 743191; calls by dose curve; further: series mostly up to about 63 µM; nearly all actives have a fitted effect of over 30% in size). The essentials:
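GeneBLAzer PPARg UAS-bla HEK293H cells, 5 h post-plating, exposed to compounds 17 h at 37C. LiveBLAzer B/G FRET substrate added for 1 h at room temperature; beta-lactamase reporter read by fluorescence intensity.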

Chain of Peroxisome proliferator-activated receptor gamma (Homo sapiens) (P37231 whole entry, looked up): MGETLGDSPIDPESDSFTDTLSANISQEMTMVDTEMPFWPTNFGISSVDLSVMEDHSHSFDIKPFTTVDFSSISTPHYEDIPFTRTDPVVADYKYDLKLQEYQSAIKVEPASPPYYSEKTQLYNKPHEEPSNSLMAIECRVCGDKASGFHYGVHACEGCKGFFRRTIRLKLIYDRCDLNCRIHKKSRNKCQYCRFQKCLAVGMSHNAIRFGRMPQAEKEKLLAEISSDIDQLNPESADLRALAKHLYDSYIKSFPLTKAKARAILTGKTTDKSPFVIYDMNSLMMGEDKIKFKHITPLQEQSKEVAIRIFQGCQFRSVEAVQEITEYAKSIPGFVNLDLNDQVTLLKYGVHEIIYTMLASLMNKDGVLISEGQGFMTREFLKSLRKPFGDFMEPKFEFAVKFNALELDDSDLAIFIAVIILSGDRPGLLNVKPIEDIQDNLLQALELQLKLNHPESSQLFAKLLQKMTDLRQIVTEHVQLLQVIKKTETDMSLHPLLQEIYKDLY
Chain of Aryl hydrocarbon receptor (Homo sapiens) (P35869 whole entry, looked up): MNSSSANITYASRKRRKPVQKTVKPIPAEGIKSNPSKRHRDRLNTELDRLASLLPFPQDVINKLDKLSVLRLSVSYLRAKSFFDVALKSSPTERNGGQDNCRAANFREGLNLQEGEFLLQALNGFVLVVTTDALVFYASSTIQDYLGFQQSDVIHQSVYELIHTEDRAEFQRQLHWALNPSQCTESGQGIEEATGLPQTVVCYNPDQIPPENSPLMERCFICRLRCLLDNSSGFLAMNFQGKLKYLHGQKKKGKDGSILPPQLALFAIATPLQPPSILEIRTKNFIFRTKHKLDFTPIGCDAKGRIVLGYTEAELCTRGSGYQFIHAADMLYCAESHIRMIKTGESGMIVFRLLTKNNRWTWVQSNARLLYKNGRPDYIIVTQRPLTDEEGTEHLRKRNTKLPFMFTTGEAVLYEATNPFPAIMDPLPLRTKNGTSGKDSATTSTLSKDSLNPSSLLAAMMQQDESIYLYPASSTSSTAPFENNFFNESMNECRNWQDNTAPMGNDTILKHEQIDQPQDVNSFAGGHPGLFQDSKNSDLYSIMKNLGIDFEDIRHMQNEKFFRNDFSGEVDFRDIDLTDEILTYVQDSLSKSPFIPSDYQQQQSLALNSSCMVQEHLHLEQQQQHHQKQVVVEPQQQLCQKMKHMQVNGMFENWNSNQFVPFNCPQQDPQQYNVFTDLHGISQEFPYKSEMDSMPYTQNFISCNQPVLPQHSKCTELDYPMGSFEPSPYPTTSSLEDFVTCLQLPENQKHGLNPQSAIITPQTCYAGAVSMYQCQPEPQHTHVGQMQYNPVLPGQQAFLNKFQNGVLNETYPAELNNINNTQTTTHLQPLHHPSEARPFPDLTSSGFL

As to `CC(=O)Nc1ccc(C(=O)CCl)cc1`, the Potency in [1] is 7.7 µM (active); in experiment [5] it was 13.8 µM (active); in [6] it was 34.6 µM (active); in experiment [7], “inactive and 19.3 µM (active)”; in experiment [8], “inactive and 3.89 µM (active)”. The Potency result in [2], in experiment [3], in experiment [4] and in experiment [9] was “inactive” each time.
Turning to `C=C(C)C1CC=C(C)C(OC(C)=O)C1` (stereo not given), the Potency entry in experiment [1], in experiment [2], in experiment [3], in [4], in experiment [10] and in [5] was “inactive” in each case. For the same compound, the Potency entry in [6], in [7] and in experiment [9] was “inactive” each time.
Consider `CCOc1ccccc1C(N)=O`, for which the Potency entry in [1], in experiment [2], in experiment [3], in experiment [4], in experiment [10] and in experiment [5] was “inactive” throughout. In addition, the Potency result in [6], in experiment [7] and in [9] was “inactive” in each case.
For `CCCCCCCCCCCC[N+](C)(C)C`, the Potency entry in [1], in experiment [2], in [3], in experiment [4], in [10] and in experiment [9] was “inactive” throughout. Moreover, the Potency in [6] was 8.61 µM (active); in experiment [7], “inactive and 48.6 µM (active) and 61.1 µM (active)”.
For `CC(=O)N[C@@H](CS)C(=O)O`, the Potency entry in [1], in [2], in experiment [3], in experiment [4], in experiment [10] and in experiment [5] was “inactive” throughout. Besides, the Potency result in experiment [6], in experiment [7] and in [9] was “inactive” each time.
Turning to `CN1C(=O)c2ccc([N+](=O)[O-])cc2C1=O`, the Potency entry in experiment [1], in [2], in [3], in experiment [4], in experiment [10] and in experiment [5] was “inactive” throughout. Also, the Potency entry in experiment [7], in [8] and in experiment [9] was “inactive” in each case.
As for `CCc1cc(C(C)(C)C)c(O)c(C(C)(C)C)c1`, the Potency entry in experiment [1], in experiment [2], in experiment [3], in experiment [4], in experiment [10] and in experiment [5] was “inactive” throughout. In addition, the Potency entry in experiment [6], in experiment [7] and in experiment [9] was “inactive” each time.
As for `C=CC(=O)OCCCCCCCC`, the Potency result in [1], in [2], in [3], in experiment [4], in experiment [10] and in experiment [5] was “inactive” in each case. Moreover, the Potency entry in experiment [6], in experiment [7] and in experiment [9] was “inactive” each time.
On to `CC(=O)OCC1=C(C(=O)O)N2C(=O)[C@@H](NC(=O)Cc3cccs3)[C@H]2SC1`, for which the Potency entry in experiment [1], in experiment [2], in experiment [3], in experiment [4], in [10] and in experiment [5] was “inactive” in each case. For the same compound, the Potency entry in experiment [7] and in experiment [8] was “inactive” in each case.
In the case of `COC(c1ccccc1)(c1ccccc1)[C@H](Oc1nc(C)cc(C)n1)C(=O)O`, the Potency result in experiment [1], in experiment [2], in [3], in [4], in [10] and in experiment [5] was “inactive” in each case. Further, the Potency result in [6], in experiment [7] and in experiment [9] was “inactive” each time.
In the case of `CN(C)c1ccc(C(=C2C=CC(=[N+](C)C)C=C2)c2ccccc2)cc1`, the Potency is 1.93 µM (active) in experiment [1]; “inactive and 1.93 µM (active)” in [3]; 26.8 µM (active) in [4]; 61.7 nM (active) and 668 nM (active) in experiment [5]; 545 nM (active) and 2.98 µM (active) in [7]. Moreover, in experiment [2], the Potency result is “inactive”.
As for `COc1ccc(Cc2cnc(N)nc2N)cc1OC`, the Potency result in experiment [1], in experiment [2], in experiment [3], in [4], in [5] and in experiment [6] was “inactive” throughout. The Potency result in experiment [7] and in experiment [9] was “inactive” in each case.
Turning to `Cc1cccc(O)c1C`, the Potency result in experiment [1], in experiment [2], in experiment [3], in [4], in experiment [10] and in experiment [5] was “inactive” throughout. Further, the Potency entry in experiment [6], in experiment [7] and in experiment [9] was “inactive” throughout.
On to `CC(C(O)c1ccc(O)cc1)N1CCC(Cc2ccccc2)CC1` (stereo not given), for which the Potency result in [1], in experiment [2], in experiment [3], in experiment [4], in experiment [10] and in experiment [5] was “inactive” each time. Further, the Potency result in experiment [6], in [7] and in experiment [9] was “inactive” in each case.
With `Clc1ccc2c(c1)C(N1CCNCC1)=Nc1ccccc1O2`, the Potency result in experiment [1], in experiment [2], in experiment [3], in experiment [4] and in experiment [10] was “inactive” each time. For the same compound, in [7], the Potency is 54.5 µM (active) and inactive.
Regarding `Cc1cccc([N+](=O)[O-])c1C(=O)O`, the Potency result in experiment [1], in experiment [2], in experiment [3], in experiment [4], in [10] and in experiment [5] was “inactive” throughout. The Potency result in [6], in experiment [7] and in experiment [9] was “inactive” each time.
